The list is not random: actives were taken first. Their share in the collection is about 14%.
MARV entry inh = qHTS for inhibitors of binding or entry into cells for Marburg Virus; AID 540276, 2011; Potency, µM (series often up to 37.8 µM), without a hit: at the top dose activity change, negative = inhibition, usual class: inhibitors; Marburg virus pseudotyped entry inhibition, cell reporter; actives 1.8% (n = 300,000); calls by dose curve; tested in HEK293 cells; further: potency means the concentration at half of the fitted maximal effect
Pf growth 96h = Primary qHTS for delayed death inhibitors of the malarial parasite plastid, 96 hour incubation | actives 6.9% (n = 320,000) | P. falciparum luciferase reporter growth, 96 h | Potency, µM (titrated, usually from 28.7 µM), without a hit: at the top dose activity change, negative = inhibition, usual class: inhibitors; further: potency means the concentration at half of the fitted maximal effect
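Readout is luminescence from an integrated firefly luciferase in P. falciparum. Red cells, 2% hematocrit and 0.05% parasitemia final, were cultured with compound through two parasite generations (96 hours) at 37 C, 5% CO2.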
HCMV antiviral = qHTS Assay for inhibitors of the human cytomegalovirus (HCMV); HFF cells, HCMV-luciferase reporter, 72 h; stronger effect = lower value; activity change, negative = inhibition, % at 57.5 µM; actives 4.5% (n = 410,000); AID 1259415, 2018; in the data active means activity change below about -60%; inconclusive means no clear call, values can overlap the other calls; inactive means above about -39%
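Compounds were evaluated in HFFs infected with an HCMV luciferase reporter virus (MOI 1 PFU/cell). Luciferase in lysates collected 72 h post infection served as the replication measure.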
LASV entry inh = qHTS for Inhibitors of binding or entry into cells for Lassa Virus | AID 540256, 2011 | Potency, µM (highest dose often 37.9 µM), for the others: at the top dose activity change, negative = inhibition, hits mostly inhibitors | actives 1.2% (n = 300,000) | Lassa virus pseudotype entry inhibition, cell reporter; calls by dose curve; tested in HEK293 cells; further: potency means the concentration at half of the fitted maximal effect; nearly all actives have a fitted effect of over 50% in size
Pf growth 48h = Primary qHTS for delayed death inhibitors of the malarial parasite plastid, 48 hour incubation | P. falciparum luciferase growth in erythrocytes, 48 h | Potency, µM (titrated, usually from 28.7 µM), inactives show at the top dose activity change, negative = inhibition, usual class: inhibitors | actives 5.9% (n = 310,000); further: potency means the concentration at half of the fitted maximal effect
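In quantitative HTS format, infected erythrocytes bearing luciferase-reporter parasites were treated for a single generation at 37 C. Luminescence after adding detection reagent served as the growth measure.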
HCV inh = qHTS Assay for Inhibitors of Hepatitis C Virus (HCV). Huh7.5.1 HCVcc-Cre infection, luciferase reporter, 44 h. Potency, µM (top dose mostly 41.8 µM), for the others: at the highest dose activity change, negative = inhibition, usual class: inhibitors. actives 3.4% (n = 340,000); further: potency means the concentration at half of the fitted maximal effect
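Compounds are dispensed onto cells plated 4 h earlier at 1,000 per well, with HCVcc-Cre virus (about 0.5 moi) added next. Following 44 h of culture, luminescent signal is measured for 15 sec after 15 min with substrate at room temperature.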
* hit, by the source's call; ? = inconclusive; · = not tested or not shown; [ ] = remark or other dose. Unless noted, the call rests on the fitted dose curve; in most records, active means well fitted inhibition curve with a large enough effect; inconclusive means small, poorly fitted or top-dose-only effect, or another doubt; inactive means no such curve, though single readings can be large or run the other way. On the % scale 0 is the no-effect control and ±100 the full control effect.

SMILES	MARV entry inh	Pf growth 96h	HCMV antiviral	LASV entry inh	Pf growth 48h	HCV inh
Cc1ccc2oc(=O)c3cc(C(=O)NCCCN4CC(C)CC(C)C4)sc3c2c1 (centres undefined)	?	3%	8	?	2.1µM*	?
C[C@H]1CN([C@@H](C)CO)C(=O)CCCn2nncc2CO[C@H]1CN(C)S(=O)(=O)c1ccc2c(c1)OCCCO2	·	·	13	·	·	·
O=C(Cn1c2ccccc2c(=O)c2cc([N+](=O)[O-])ccc21)Nc1ccccc1Cl	2%	9.3µM*	-6	·	?	-22%
COC(=O)C[C@@H]1CC[C@H](NC(=O)c2ccc3c(c2)OCO3)[C@@H](CO)O1	·	·	-11	·	·	·
O=C(c1cc(F)ccc1F)C1CCCN(Cc2cc(Cl)ccc2O)C1 (centres undefined)	2%	?	-30	-1%	4.1µM*	?
C=CCn1c(-c2cccs2)nc2nc3ccccc3nc21	8%	·	57	2%	19%	17%
COc1ccc(CNC(=O)Cc2ccc(NC(=O)N3CCSc4ncccc43)cc2)cc1OC	·	·	0	3%[46.1 µM]	·	·
NC(=O)CSc1nccn1Cc1ccccc1	0%	0%	9	19%	?	4%
COc1ccccc1CC1(C)C(=O)Nc2c(Cl)cccc21 (centres undefined)	·	·	-73*	·	·	·
CC1(C)Cc2c(sc3[nH]c(=S)n(Cc4ccco4)c(=O)c23)CO1	-8%	2.6µM*	10	?	-7%	13%
CC(=O)Nc1ccc(S(=O)(=O)N2CCN(C(=O)c3ncoc3-c3cccc(F)c3)CC2)cc1	17%[46.1 µM]	-1%	?	15%	-5%	?
COc1cc(C(=O)OCCN2CCOCC2)ccc1O	-2%[46.1 µM]	78%	9	4%	-3%	11%
CCC(C)C(CO)NCCCn1cnc(C(=O)Nc2ccc(C)c(C)c2)n1 (centres undefined)	·	·	-37	·	·	3%[8.37 µM]
CCCCN1C(C(=O)c2ccccc2)=C(OC(C)=O)c2ccccc2S1(=O)=O	?	·	-108*	?	·	·
Cc1nc2ccccc2n1CC(O)COc1ccc(C(=O)O)cc1 (centres undefined)	14%[46.1 µM]	·	-5	-18%[46.1 µM]	·	·
O=C(OCc1cccc(Cl)c1)c1cc([N+](=O)[O-])ccc1N1CCOCC1	?	12µM*	0	?	?	10µM*
COc1ccc(COC(=O)c2cccc(S(=O)(=O)N3CCCC3)c2)cc1F	·	12µM*	11	·	?	?
CNC(=O)c1c(NC(=O)c2ccco2)sc2c1CCC2	·	-66%	0	·	-6%	11µM*
Cc1ccc(N2Cc3ccccc3OC(C)C2=O)cc1 (centres undefined)	·	9.3µM*	2	·	·	10%
O=C(NNC(=O)C1CCN(S(=O)(=O)c2cccc(C(F)(F)F)c2)CC1)C1CC1	-3%[46.1 µM]	12%	6	-7%	15%	9%
COc1cc2nc(N3CCN(C(=O)[C@H]4COc5ccccc5O4)CC3)nc(N)c2cc1OC	?	3.7µM*	17	·	3.7µM*	10%
N#CCCN(CC#Cc1ccccc1)OCc1ccccc1	21%[14.2 µM]	·	·	·	·	·
Cc1cc(NC(=O)CCCC(=O)Nc2ccc(F)cc2)no1	18%	8.3µM*	34	13%	11%	15%
COc1ccc2[nH]cc(CCN=C(NC(=O)c3cccc(Cl)c3)Nc3nc(C)cc(C)n3)c2c1	?	·	-18	1%[46.1 µM]	·	·
COc1cccc(-c2cc(C(=O)Nc3ccc(N(C)C(C)=O)cc3)c3cc(Br)ccc3n2)c1	·	·	-97*	·	·	11µM*
SMILES	MARV entry inh	Pf growth 96h	HCMV antiviral	LASV entry inh	Pf growth 48h	HCV inh
COc1ccc(C(=O)N2CC3(C)CC2CC(C)(C)C3)cc1 (centres undefined)	-1%	-28%	8	-28%	?	-9%
N#Cc1ccccc1OCC(=O)N1CCN(S(=O)(=O)c2ccc(Cl)cc2)CC1	·	10µM*	-35	·	?	18%
C=CCc1ccc(OCCOCCOc2ccc(C)cc2[N+](=O)[O-])c(OC)c1	?	?	11	-3%	-18%	11µM*
Cc1nc(C(F)(F)F)ccc1C(=O)N1CCC1(C)C(=O)NS(=O)(=O)c1cccc(Cl)c1 (centres undefined)	·	·	-91*	·	·	·
COC(=O)C1=C[C@H]([C@@H](C)[C@H](OC)c2ccccc2Br)[C@H]2[C@H]1c1ccccc1N2C	-16%[14.2 µM]	·	·	?	·	·
CCn1c(=O)n(CC)c2cc(N3CCCC3)c(NC(=O)Nc3cc(C)cc(C)c3)cc21	·	·	-24	-12%[46.1 µM]	·	·
COc1ccc(C2N=C(N)N=C(N)N2c2ccc(C)cc2)cc1 (centres undefined)	-19%	5.9µM*	?	4%	·	-5%
Cc1cc(C)n(-c2nnc(C)n2/N=C/c2cc(Br)ccc2OCc2ccccc2)n1	-12%	7%	42	?	4.7µM*	-13%
CC(C)C[C@H]1CNC(=S)N1CC1CCCN1C[C@H](CC(C)C)N1C[C@H](Cc2ccc(O)cc2)N(CC2CCCCCC2)C1=S (some centres undefined)	·	·	-102*	·	·	25%
O=C(c1ccc(Cl)cc1)C1CCCN(Cc2cccc3cnccc23)C1 (centres undefined)	·	?	-62*	·	?	?
CC(C)CN(CC(C)C)S(=O)(=O)c1ccc(C(=O)Nc2sc3c(c2C(N)=O)CC(C)(C)NC3(C)C)cc1	·	·	-97*	-27%[46.1 µM]	·	·
CC(C)(C)OC(=O)C[C@@H]1C/C=C\C[C@H](CC(=O)N[C@H](CO)Cc2ccccc2)C(=O)N[C@H](C(C)(C)C)COC1=O	·	·	-11	·	·	15%
OCCNC1=NCCN1	-22%[46.1 µM]	21%	30	-9%	1%	17%
[O-][n+]1c2c(c3c4non(O)c4ccc31)CCCC2	3%	12µM*	-97*	-4%	·	-23%
COc1cc(C=O)ccc1OCC(=O)N1CCCC1	·	9.3µM*	-6	·	3%	13%
CCN1C(=S)N[C@@H](CCc2ccccc2)C(C(=O)OC)=C1C	·	9.3µM*	6	·	?	-21%
O=[N+]([O-])c1c(Nc2ccccn2)cc(Cl)c2nonc12	1%[46.1 µM]	13%	-105*	?	-2%	?
COc1ccc(Cn2c(CCC(=O)Nc3ccccc3)nc3cccnc32)cc1	-29%	?	-12	-3%	-14%	?
COc1cc(C2c3[nH]c4ccccc4c3C[C@H]3C(=O)N(CCO)CC(=O)N23)cc(OC)c1OC (some centres undefined)	18%	-9%	77	-29%	?	19%
Clc1ccc(-c2cn(-c3ccc(Cl)cc3)c3[n+]2CCCCC3)cc1	?	?	?	21%	?	1%
O=C(N/N=C/c1ccc(O)c(O)c1)NC12CC3CC(CC(C3)C1)C2	?	7%	-18	?	-20%	-19%
COCCN(Cc1cc2cc(C)cc(C)c2nc1Cl)C(=O)Nc1ccccc1	-14%	0%	2	-6%	?	?
